For test [1], the system named is Plasmodium falciparum Sir2 (PF13_0152, Sir2A). The test can be described thus: Plasmodium falciparum Sir2A binding compounds – biochemical, small-molecule microarray, 635 nm fluorescence, primary screen (AID 1098).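 Further: score merges spot fluorescence intensity with its signal-to-noise ratio.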 The following applies: fluorescence 635 nm, higher = more signal.
Test [2] is described as follows: probe aDKK1 binding to arrayed compounds – biochemical, biotinylated probe, 635/667 nm fluorescence, primary screen (AID 1099).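 Further: score merges 667nm spot fluorescence with signal to noise across triplicate slides; reference of the scale not given here.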 The following applies: small-molecule microarray, higher = more signal.
Test [3] is described as follows: probe aCHRDL2 binding to arrayed compounds – biochemical, biotinylated probe, 635/667 nm fluorescence, primary screen (AID 1100). The following applies: small-molecule microarray, higher = more signal.
Test [4] is described as follows: change in splice reporter luminescence, either direction, cell-based, HEK293, spliceosome inhibition project, primary screen (AID 1101).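 Further: HEK293 cells carrying a splicing-competent luciferase reporter gene; test concentration not given here.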 The following applies: HEK293 splicing luciferase reporter, 24 h, higher = more signal, called active from +8 up or from −8 down.
Test [5] has as its target Fibroblast growth factor 10 (Homo sapiens) (UniProt O15520). The experiment in a line: compounds binding fibroblast growth factor 10 – biochemical, small-molecule microarray, 635 nm fluorescence, primary screen (AID 1102). The following applies: FGF10 binding, fluorescence 635 nm, higher = more signal.
Test [6] concerns glycogen synthase kinase-3 (GSK3A per assay name; protocol says GSK3B). The experiment in a line: compounds binding glycogen synthase kinase-3 – biochemical, small-molecule microarray, 635 nm fluorescence, GSK3A, primary screen (AID 1103). Further: the record names both GSK3A and GSK3B. The following applies: fluorescence 635 nm, higher = more signal.
The target of test [7] is Epidermal growth factor receptor (Homo sapiens) (UniProt P00533). The experiment in a line: compounds binding epidermal growth factor receptor – biochemical, small-molecule microarray, 635 nm fluorescence, primary screen (AID 1104).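 Further: score merges 667 nm emission intensity with spot signal to noise over triplicate slides.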 The following applies: EGFR binding, higher = more signal.
Chain of Epidermal growth factor receptor (Homo sapiens) (P00533 whole entry, looked up): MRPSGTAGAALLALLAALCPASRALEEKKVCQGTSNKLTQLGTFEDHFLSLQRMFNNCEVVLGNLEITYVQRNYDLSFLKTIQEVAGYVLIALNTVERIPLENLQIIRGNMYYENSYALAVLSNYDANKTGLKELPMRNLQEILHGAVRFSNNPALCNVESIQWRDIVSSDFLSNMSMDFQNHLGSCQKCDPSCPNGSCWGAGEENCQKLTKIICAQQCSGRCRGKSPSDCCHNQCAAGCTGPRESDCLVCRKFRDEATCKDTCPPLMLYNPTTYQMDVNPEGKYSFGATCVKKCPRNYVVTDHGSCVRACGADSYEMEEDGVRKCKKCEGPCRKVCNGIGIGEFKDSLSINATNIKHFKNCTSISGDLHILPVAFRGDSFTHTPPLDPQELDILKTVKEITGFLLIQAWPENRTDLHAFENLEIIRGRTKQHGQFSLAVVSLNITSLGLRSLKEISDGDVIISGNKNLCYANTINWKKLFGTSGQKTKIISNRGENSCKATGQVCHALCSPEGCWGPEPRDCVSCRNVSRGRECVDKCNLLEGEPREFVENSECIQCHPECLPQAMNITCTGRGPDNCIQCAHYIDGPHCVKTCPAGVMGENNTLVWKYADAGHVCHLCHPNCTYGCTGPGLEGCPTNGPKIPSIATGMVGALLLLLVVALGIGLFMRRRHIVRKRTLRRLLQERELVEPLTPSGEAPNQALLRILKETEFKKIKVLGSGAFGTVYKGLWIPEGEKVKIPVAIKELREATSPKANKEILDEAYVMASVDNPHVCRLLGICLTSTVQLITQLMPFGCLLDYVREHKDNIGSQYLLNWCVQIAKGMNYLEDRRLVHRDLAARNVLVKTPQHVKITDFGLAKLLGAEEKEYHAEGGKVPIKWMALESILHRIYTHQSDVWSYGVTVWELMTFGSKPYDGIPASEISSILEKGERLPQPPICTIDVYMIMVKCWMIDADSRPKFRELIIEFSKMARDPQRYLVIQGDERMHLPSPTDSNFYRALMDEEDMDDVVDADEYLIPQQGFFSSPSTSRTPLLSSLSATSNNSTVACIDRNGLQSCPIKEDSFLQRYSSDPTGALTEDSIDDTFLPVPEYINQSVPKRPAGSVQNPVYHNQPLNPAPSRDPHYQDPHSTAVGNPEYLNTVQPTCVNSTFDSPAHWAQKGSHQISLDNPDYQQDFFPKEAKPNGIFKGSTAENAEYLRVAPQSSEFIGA
Test [8] addresses Follistatin-related protein 3 (Homo sapiens) (UniProt O95633). The experiment in a line: compounds binding follistatin-related protein 3 – biochemical, small-molecule microarray, 635 nm fluorescence, primary screen (AID 1105).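 Further: score merges emission near 667 nm and signal to noise per printed spot across three slides.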 The following applies: FSTL3 binding, higher = more signal.
The target of test [9] is Dickkopf-related protein 1 (Homo sapiens) (UniProt O94907). The experiment in a line: small molecules binding DKK1 protein – biochemical, small-molecule microarray, 635 nm fluorescence scan, primary screen (AID 1106).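 Further: score merges emission near 667 nm with signal to noise over three replicate slides.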 The following applies: higher = more signal.
Chain of Dickkopf-related protein 1 (Homo sapiens) (O94907 whole entry, looked up): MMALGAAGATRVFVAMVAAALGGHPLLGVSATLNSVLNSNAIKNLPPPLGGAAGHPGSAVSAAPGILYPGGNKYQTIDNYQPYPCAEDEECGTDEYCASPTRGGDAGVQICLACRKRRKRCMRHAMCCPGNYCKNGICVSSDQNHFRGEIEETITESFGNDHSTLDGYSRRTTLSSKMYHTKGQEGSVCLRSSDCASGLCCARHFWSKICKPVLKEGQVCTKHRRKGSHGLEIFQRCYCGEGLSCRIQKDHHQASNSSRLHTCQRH
Test [10] concerns Inhibin beta A chain (activin A). The experiment in a line: small molecules binding activin A – biochemical, small-molecule microarray, 635 nm fluorescence scan, primary screen (AID 1107).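 Further: mouse activin A protein probed at 4.33 µg/mL on printed slides; score merges bound-protein fluorescence near 667 nm with spot signal-to-noise.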 The following applies: INHBA, higher = more signal.

Calls of active or inactive are those of the source.

Chain of Fibroblast growth factor 10 (Homo sapiens) (O15520 whole entry, looked up): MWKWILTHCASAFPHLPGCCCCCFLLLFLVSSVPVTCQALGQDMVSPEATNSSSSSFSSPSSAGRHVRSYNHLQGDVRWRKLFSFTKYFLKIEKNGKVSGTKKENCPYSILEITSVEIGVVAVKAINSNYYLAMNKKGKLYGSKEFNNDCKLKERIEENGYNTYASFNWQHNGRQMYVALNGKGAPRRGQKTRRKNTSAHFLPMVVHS
Chain of Follistatin-related protein 3 (Homo sapiens) (O95633 whole entry, looked up): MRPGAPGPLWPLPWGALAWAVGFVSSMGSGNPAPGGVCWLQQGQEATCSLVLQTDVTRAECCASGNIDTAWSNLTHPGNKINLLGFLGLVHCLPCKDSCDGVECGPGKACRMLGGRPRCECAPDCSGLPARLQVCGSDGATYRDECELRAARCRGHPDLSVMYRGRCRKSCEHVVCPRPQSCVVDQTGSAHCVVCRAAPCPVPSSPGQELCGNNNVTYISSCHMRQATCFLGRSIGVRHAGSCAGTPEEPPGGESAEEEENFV

As to `O=C1O[C@@H](c2ccccc2)[C@@H](c2ccccc2)N2[C@@H](c3ccc(OCCO)cc3)[C@]3(C(=O)Nc4ccc(C#CC5=CCCCC5)cc43)[C@@H](C(=O)Nc3nc4ccccc4s3)[C@H]12`, the composite z-score in test [1] is 1.63; in test [2] it was -0.127; in test [3], -1.13; in test [5] it was 1.01; in [6], 0.489; in test [7] it was 0.554. Besides, the composite z-score was 0.0685 in [8], -0.188 in [9] and -0.289 in [10]. Further, the z-score in test [4] was -0.61 (inactive).
As for `C=CCNC(=O)[C@H]1[C@@H]2C(=O)O[C@@H](c3ccccc3)[C@@H](c3ccccc3)N2[C@@H](c2ccc(OCCO)cc2)[C@]12C(=O)N(C(=O)OCCOC)c1ccc(C#CCC(C(=O)OC)C(=O)OC)cc12`, the composite z-score was 1.4 in test [1]; 0.713 in test [2]; 0.997 in [3]; 1.44 in test [5]; 1.16 in [6]; 0.524 in test [7]. Also, the composite z-score in test [8] was found to be 1.08; in [9] it was 0.5; in test [10], 0.768. Moreover, the z-score in test [4] is 0.345 (inactive).
For the molecule `COCCCNC(=O)[C@@]1(Cc2ccccc2I)c2ccccc2C(=O)N(Cc2ccccc2OC)[C@H]1c1ccc(CO)cc1`, the composite z-score was -0.347 in [1]; -0.302 in test [2]; 0.941 in test [3]; -0.0058 in test [5]; -0.116 in test [6]; -0.824 in test [7]. Further, the composite z-score in test [8] was -0.557; in test [9] it was -1.51; in test [10], -1.43. The z-score in test [4] is 0.932 (inactive).
In the case of `COc1ccc(C(=O)Nc2ccc(CN3C(=O)[C@]4(O[C@H](CC(=O)N(CCO)Cc5ccccc5)[C@@H]([Si](C)(C)c5ccc(OC)cc5)[C@@H]4C)c4ccccc43)cc2)cc1`, the composite z-score in [1] is 1.11; in test [2], -0.0522; in test [3] it was -0.338; in test [5], 1.34; in test [6], 0.956; in test [7], 0.918. Besides, the values for the composite z-score in test [8], in test [9] and in test [10] were 1.34, 1.1 and 0.842, respectively. For the same molecule, in test [4], the z-score was -1.88 (inactive).
Regarding `C[C@]1(C(=O)NCC(F)(F)F)c2ccccc2C(=O)N(Cc2cc(C(F)(F)F)cc(C(F)(F)F)c2)[C@H]1c1ccc(CO)cc1`, the composite z-score in test [1] was 0.786; in test [2], 0.338; in test [3] it was 0.543; in [5], -0.2; in [6] it was -0.447; in [7], -0.654. Besides, the composite z-score in test [8] is -0.695; in test [9] it was -0.399; in test [10] it was -0.497. For the same molecule, the z-score in test [4] is 0.272 (inactive).
Take `C=CCC(OC(C)=O)[C@@H]1[C@@H](N(Cc2ccc(-c3ccccc3)cc2)C(=O)Cc2ccc(OC)cc2)c2cc(OCCCO)ccc2N1C(=O)Cc1ccc(OC)cc1` (stereo not given in full): the composite z-score in [1] was -0.214; in [2], 0.642; in [3], 0.327; in test [5], 0.0842; in test [6], -0.0794; in test [7], -0.0897. The composite z-score was -0.147 in test [8], -0.191 in [9] and 1.59 in test [10]. Also, the z-score in test [4] is -0.581 (inactive).
For `COCCOC(=O)N1C(=O)[C@@]2(c3cc(C#CCNC(N)=O)ccc31)[C@H](C(=O)N1CCN(c3ncccn3)CC1)[C@H]1C(=O)O[C@H](c3ccccc3)[C@H](c3ccccc3)N1[C@@H]2c1ccc(O)cc1`, the composite z-score was 0.505 in test [1]; -0.326 in test [2]; -0.47 in test [3]; -0.735 in test [5]; -0.438 in [6]; -1.14 in [7]. Also, the composite z-score is -0.997 in test [8], -1.92 in [9] and -0.853 in [10]. Besides, in test [4], the z-score was -0.428 (inactive).
Take `COC(=O)C1=CC(c2ccc(CO)cc2)=CC(C2CC2)N(Cc2cc3c(cc2Br)OCO3)C=C1C(=O)OC` (stereo not given): the composite z-score stood at 1.66 in [1]; 0.706 in test [2]; 0.844 in test [3]; 1.18 in [5]; 1.29 in test [6]; 0.737 in test [7]. For the same molecule, the figures for the composite z-score in [8], in [9] and in [10] were 0.89, 0.157 and 0.836, respectively. Besides, the z-score in test [4] was 1.17 (inactive).
`[N-]=[N+]=Nc1ccccc1C[C@]1(C(=O)N2CCCCC2)N=C(c2ccc(OCCCO)cc2)O[C@H]1c1ccccc1`: the composite z-score in test [1] worked out at 1.46; in test [2], 1.01; in [3] it was 1.11; in [5], 1.25; in test [6], 0.952; in test [7] it was 0.102. The figures for the composite z-score in [8], in test [9] and in test [10] were 0.616, 0.26 and 0.781, respectively. In test [4], the z-score was -0.117 (inactive).
With `Cc1ccc(S(=O)(=O)N2[C@@H](c3ccccc3)C(C(=O)O)=CC[C@H]2c2ccc(F)cc2)cc1`, the composite z-score was -0.434 in [1]; -0.224 in test [2]; 0.633 in [3]; 0.876 in test [5]; 1.08 in [6]; -0.882 in [7]. Moreover, the figures for the composite z-score in test [8], in [9] and in [10] were 0.489, -0.757 and -1.32, respectively. In test [4], the z-score was -0.207 (inactive).
On to `CCOC(=O)C[C@H]1[C@H](OC(=O)c2cc3ccccc3oc2=O)[C@@H](NC(=O)Cc2ccc(OC)cc2)c2cc(OCCCO)ccc2N1C(=O)Cc1ccc(OC)cc1`, for which the composite z-score in test [1] was 0.776; in test [2] it was -0.249; in test [3], -0.43; in test [5] it was 0.703; in test [6], 0.382; in test [7], 0.455. The composite z-score came to 0.789 in test [8], 0.328 in test [9] and 0.156 in test [10]. In test [4], the z-score was -1.28 (inactive).
With `COc1ccc([Si](C)(C)[C@H]2[C@H](CCO)O[C@@]3(C(=O)N(Cc4ccccc4)c4ccc(NC(=O)[C@H](C)O)cc43)[C@@H]2C)cc1`, the composite z-score is 1.18 in [1]; 0.305 in test [2]; 0.29 in test [3]; 0.139 in [5]; 0.0488 in [6]; -0.0574 in [7]. For the same molecule, the composite z-score in test [8] was -0.0813; in test [9], -0.119; in [10] it was 0.209. In test [4], the z-score was -2.35 (inactive).
On to `CC(C)(C)OC(=O)CC[C@@]1(C(N)=O)N=C(c2ccc(OCCCO)cc2)O[C@@H]1c1ccccc1CN=[N+]=[N-]`, for which the composite z-score in test [1] was determined as 0.469; in test [2] it was 1.42; in [3], 1.08; in test [5] it was 1.48; in test [6], 1.1; in [7], 0.0813. For the same molecule, the composite z-score was 0.211 in test [8], -0.105 in test [9] and 0.854 in test [10]. For the same molecule, the z-score in test [4] was -0.169 (inactive).
For `COc1cccc(C)c1NC(=O)O[C@H]1[C@H](OC(=O)Nc2ccccc2)[C@@H](OC(=O)Nc2ccccc2)[C@@H](OC)O[C@@H]1CO`, the composite z-score in test [1] was determined as 1.5; in test [2], 0.266; in test [3] it was 0.553; in test [5] it was 1.34; in [6] it was 0.927; in test [7], 0.191. In addition, the composite z-score in test [8] came to 1.48; in test [9], 0.474; in test [10], 0.525. Moreover, the z-score in test [4] is 0.449 (inactive).
For `O=C1NC(=O)C2C1C=CC(C(O)C(O)CO)N2Nc1ccccn1` (stereo not given), the composite z-score is 0.0854 in test [1]; -0.191 in [2]; -0.104 in test [3]; 0.183 in [5]; 0.335 in test [6]; 0.386 in test [7]. Further, the composite z-score was 0.178 in test [8], 0.173 in test [9] and 0.0473 in test [10]. Besides, the z-score in test [4] is -0.396 (inactive).
`CC(C)[Si](C#Cc1ccccc1)(O[C@H](c1ccccc1)c1cn(Cc2ccccc2)nn1)C(C)C`: the composite z-score was 1.56 in test [1]; 0.191 in [2]; -0.386 in [3]; 0.785 in test [5]; 1.06 in test [6]; 0.726 in test [7]. The composite z-score in [8] is 1.49; in [9] it was 1.86; in test [10] it was -0.165. Also, the z-score in test [4] was -1.97 (inactive).
With `O=C1NC(=O)C2C1C=CC(C(O)C(c1ccccc1)c1ccccc1)N2Nc1ccccn1` (stereo not given), the composite z-score is 0.737 in [1]; 1.25 in [2]; 1.15 in test [3]; 0.909 in test [5]; -0.145 in test [6]; 0.457 in test [7]. For the same molecule, the composite z-score in test [8] was found to be 0.503; in test [9], 0.593; in [10], 1.32. Moreover, the z-score in test [4] is 0.864 (inactive).

Values taken from PubChem BioAssay.
